{"source": "the supplement of paper PMC4466140", "assay_in_all_cases": "SPOT peptide array binding signal intensity (averaged, normalized) (arbitrary units (background-subtracted, floor 0; scale differs between SH3 domains)); higher = stronger binding of the SH3 domain to the peptide", "key": {"AgAbp1": {"target": "AgAbp1", "method_in_brief": "(§1)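 To measure binding, SH3 domains from four yeast species were fused to GST, expressed in E. coli BL21(DE3) and purified on glutathione Sepharose. Each domain was incubated at 10 μg/ml overnight at 4°C on cellulose membranes with synthetic 15-mer peptides whose cysteines were replaced by serines. Anti-GST antibody, an HRP anti-mouse secondary and luminol were used for detection, and images were quantified with Genespotter. Reported binding signal is normalized, background-subtracted spot intensity averaged over replicates, in arbitrary units that differ between domains.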"}, "AgBbc1": {"target": "AgBbc1", "method_in_brief": "as §1"}, "AgBem1-D1": {"target": "AgBem1-D1", "method_in_brief": "as §1"}, "AgBzz1-D1": {"target": "AgBzz1-D1", "method_in_brief": "as §1"}, "AgBzz1-D2": {"target": "AgBzz1-D2", "method_in_brief": "as §1"}, "AgCyk3": {"target": "AgCyk3", "method_in_brief": "as §1"}, "AgFus1": {"target": "AgFus1", "method_in_brief": "as §1"}, "AgHof1": {"target": "AgHof1", "method_in_brief": "as §1"}, "AgHse1": {"target": "AgHse1", "method_in_brief": "as §1"}, "AgLsb1": {"target": "AgLsb1", "method_in_brief": "as §1"}, "AgLsb4": {"target": "AgLsb4", "method_in_brief": "as §1"}, "AgMyo5": {"target": "AgMyo5", "method_in_brief": "as §1"}, "AgNbp2": {"target": "AgNbp2", "method_in_brief": "as §1"}, "AgRvs167": {"target": "AgRvs167", "method_in_brief": "as §1"}, "AgSho1": {"target": "AgSho1", "method_in_brief": "as §1"}, "AgSla1-D1-D2": {"target": "AgSla1-D1-D2", "method_in_brief": "as §1"}, "AgSla1-D3": {"target": "AgSla1-D3", "method_in_brief": "as §1"}, "CaAbp1-D1": {"target": "CaAbp1-D1", "method_in_brief": "as §1"}, "CaAbp1-D2": {"target": "CaAbp1-D2", "method_in_brief": "as §1"}, "CaBbc1": {"target": "CaBbc1", "method_in_brief": "as §1"}, "CaBem1-D1": {"target": "CaBem1-D1", "method_in_brief": "as §1"}, "CaBzz1-D1": {"target": "CaBzz1-D1", "method_in_brief": "as §1"}, "CaBzz1-D2": {"target": "CaBzz1-D2", "method_in_brief": "as §1"}, "CaCyk3": {"target": "CaCyk3", "method_in_brief": "as §1"}, "CaFus1": {"target": "CaFus1", "method_in_brief": "as §1"}, "CaHof1": {"target": "CaHof1", "method_in_brief": "as §1"}, "CaHse1": {"target": "CaHse1", "method_in_brief": "as §1"}, "CaLsb1": {"target": "CaLsb1", "method_in_brief": "as §1"}, "CaLsb4": {"target": "CaLsb4", "method_in_brief": "as §1"}, "CaMyo5": {"target": "CaMyo5", "method_in_brief": "as §1"}, "SpBzz1-D2": {"target": "SpBzz1-D2", "method_in_brief": "as §1"}, "SpCyk3": {"target": "SpCyk3", "method_in_brief": "as §1"}, "SpHof1": {"target": "SpHof1", "method_in_brief": "as §1"}, "SpHof1-2": {"target": "SpHof1-2", "method_in_brief": "as §1"}, "SpHof1-3": {"target": "SpHof1-3", "method_in_brief": "as §1"}, "SpHse1": {"target": "SpHse1", "method_in_brief": "as §1"}, "SpLsb1": {"target": "SpLsb1", "method_in_brief": "as §1"}, "SpLsb4": {"target": "SpLsb4", "method_in_brief": "as §1"}, "SpMyo1": {"target": "SpMyo1", "method_in_brief": "as §1"}, "SpNbp2": {"target": "SpNbp2", "method_in_brief": "as §1"}, "SpPex13": {"target": "SpPex13", "method_in_brief": "as §1"}, "SpRvs167": {"target": "SpRvs167", "method_in_brief": "as §1"}, "SpSla1-D1-D2": {"target": "SpSla1-D1-D2", "method_in_brief": "as §1"}, "SpSla1-D3": {"target": "SpSla1-D3", "method_in_brief": "as §1"}}, "data": [{"binder": "KNRKNLPTIPIRLSG", "values": [{"measurement": "SPOT peptide array binding signal intensity", "setting": "AgAbp1", "value": 4080}, {"measurement": "SPOT peptide array binding signal intensity", "setting": "AgBbc1", "value": 456}, {"measurement": "SPOT peptide array binding signal intensity", "setting": "AgBem1-D1", "value": 144}, {"measurement": "SPOT peptide array binding signal intensity", "setting": "AgBzz1-D1", "value": 104}, {"measurement": "SPOT peptide array binding signal intensity", "setting": "AgBzz1-D2", "value": 35}, {"measurement": "SPOT peptide array binding signal intensity", "setting": "AgCyk3", "value": 1}, {"measurement": "SPOT peptide array binding signal intensity", "setting": "AgFus1", "value": 63}, {"measurement": "SPOT peptide array binding signal intensity", "setting": "AgHof1", "value": 240}, {"measurement": "SPOT peptide array binding signal intensity", "setting": "AgHse1", "value": 206}, {"measurement": "SPOT peptide array binding signal intensity", "setting": "AgLsb1", "value": 318}, {"measurement": "SPOT peptide array binding signal intensity", "setting": "AgLsb4", "value": 108}, {"measurement": "SPOT peptide array binding signal intensity", "setting": "AgMyo5", "value": "≤ 0"}, {"measurement": "SPOT peptide array binding signal intensity", "setting": "AgNbp2", "value": 1360}, {"measurement": "SPOT peptide array binding signal intensity", "setting": "AgRvs167", "value": 5.83}, {"measurement": "SPOT peptide array binding signal intensity", "setting": "AgSho1", "value": 4630}, {"measurement": "SPOT peptide array binding signal intensity", "setting": "AgSla1-D1-D2", "value": 402}, {"measurement": "SPOT peptide array binding signal intensity", "setting": "AgSla1-D3", "value": 7}, {"measurement": "SPOT peptide array binding signal intensity", "setting": "CaAbp1-D1", "value": 1420}, {"measurement": "SPOT peptide array binding signal intensity", "setting": "CaAbp1-D2", "value": 3510}, {"measurement": "SPOT peptide array binding signal intensity", "setting": "CaBbc1", "value": 1560}, {"measurement": "SPOT peptide array binding signal intensity", "setting": "CaBem1-D1", "value": 22}, {"measurement": "SPOT peptide array binding signal intensity", "setting": "CaBzz1-D1", "value": 221}, {"measurement": "SPOT peptide array binding signal intensity", "setting": "CaBzz1-D2", "value": 67.2}, {"measurement": "SPOT peptide array binding signal intensity", "setting": "CaCyk3", "value": 8}, {"measurement": "SPOT peptide array binding signal intensity", "setting": "CaFus1", "value": 382}, {"measurement": "SPOT peptide array binding signal intensity", "setting": "CaHof1", "value": 0.25}, {"measurement": "SPOT peptide array binding signal intensity", "setting": "CaHse1", "value": 28.2}, {"measurement": "SPOT peptide array binding signal intensity", "setting": "CaLsb1", "value": 0.5}, {"measurement": "SPOT peptide array binding signal intensity", "setting": "CaLsb4", "value": 1340}, {"measurement": "SPOT peptide array binding signal intensity", "setting": "CaMyo5", "value": "≤ 0"}]}, {"binder": "SSTPTTPERPKRKSG", "values": [{"measurement": "SPOT peptide array binding signal intensity", "setting": "SpBzz1-D2", "value": "≤ 0"}, {"measurement": "SPOT peptide array binding signal intensity", "setting": "SpCyk3", "value": "≤ 0"}, {"measurement": "SPOT peptide array binding signal intensity", "setting": "SpHof1", "value": 2.5}, {"measurement": "SPOT peptide array binding signal intensity", "setting": "SpHof1-2", "value": 2}, {"measurement": "SPOT peptide array binding signal intensity", "setting": "SpHof1-3", "value": 177}, {"measurement": "SPOT peptide array binding signal intensity", "setting": "SpHse1", "value": 11}, {"measurement": "SPOT peptide array binding signal intensity", "setting": "SpLsb1", "value": 1030}, {"measurement": "SPOT peptide array binding signal intensity", "setting": "SpLsb4", "value": 8450}, {"measurement": "SPOT peptide array binding signal intensity", "setting": "SpMyo1", "value": "≤ 0"}, {"measurement": "SPOT peptide array binding signal intensity", "setting": "SpNbp2", "value": "≤ 0"}, {"measurement": "SPOT peptide array binding signal intensity", "setting": "SpPex13", "value": "≤ 0"}, {"measurement": "SPOT peptide array binding signal intensity", "setting": "SpRvs167", "value": 450}, {"measurement": "SPOT peptide array binding signal intensity", "setting": "SpSla1-D1-D2", "value": 8}, {"measurement": "SPOT peptide array binding signal intensity", "setting": "SpSla1-D3", "value": "≤ 0"}]}]}
